# Assay results from PubChem BioAssay (NCI).
# About 83,000 compounds went through this panel and 20% of them were active in at least one assay; those are over-represented in the sample as a whole.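 Activity criterion: percent growth below 10, measured after cells in 96-well plates were exposed to a single compound concentration for 48 hours.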 Active and inactive are the calls of the source.
# Test system: A549/ATCC NSCLC
# Assay: NCI-60 one-dose screen, 48 h (100 = growth as untreated, 0 = no growth, -100 = all killed)
# Details: 10 µM unless noted
row,Compound,growth
1,CC[C@H](C)[C@H](NC(=O)Nc1ccccc1)C(=O)N(C)[C@H](C[C@@H](OC(C)=O)c1nc(C(=O)N[C@@H](Cc2ccccc2)C[C@H](C)C(=O)OC)cs1)C(C)C,23.5% (inactive)
2,c1ccc(CCN2CCCCC2Cc2ccccc2)cc1 (centres undefined),96.2% (inactive)
3,CC(=O)O[C@H]1CCC2(C)C(=CCC3C2CCC2(C)/C(=N/OC(=O)c4ccc(N(CCCl)CCCl)cc4)CCC32)C1 (some centres undefined),2.05% (active)
4,O=C(N/N=C/c1ccc(N(CCCl)CCCl)cc1)c1cc(=O)[nH]c(=O)[nH]1,106% (inactive)
5,O=[As]c1ccc(C(=O)c2ccc(Oc3ccccc3)cc2)cc1 (centres undefined),-94.8% (active)
6,O=[N+]([O-])c1cc([N+](=O)[O-])c(Cl)c(Cl)c1Cl,80.3% (inactive)
7,COc1ccc2c(c1)NC1=C(C(=O)OC1)C2c1cc(OC)c(OC)c(OC)c1 (centres undefined),15.6% (inactive)
8,C=CCc1ccc(OC(=O)Cc2ccccc2)c(OC)c1,104% (inactive)
9,CC(C)(O)/C=C/C(=O)[C@](C)(O)[C@H]1[C@H](O)C[C@@]2(C)[C@@H]3CC=C4[C@@H](C=C(O)C(=O)C4(C)C)[C@]3(C)C(=O)C[C@]12C,0.767% (active)
10,C[C@]12CCc3sc(-c4ccc(Cl)cc4)nc3C1=CC[C@@H]1[C@@H]2CC[C@]2(C)C(=O)CC[C@@H]12,80.2% (inactive)
11,C=CCC1(CC)C(=O)NC(=S)NC1=O,102% (inactive)
12,NC(Cc1ccc2c(c1)OCO2)c1ccc2c(c1)OCO2 (centres undefined),104% (inactive)
13,COc1ccc(/C=C(/C(=O)N2CCCC2)c2cc(OC)c(OC)c(OC)c2)cc1N,41.1% (inactive)
14,Nc1nc(N)c(-c2ccc(Cl)c(Cl)c2)c(/C=C/c2ccc(S(=O)(=O)F)cc2)n1,81.3% (inactive)
15,Nc1c(Br)cc([N+](=O)[O-])cc1[N+](=O)[O-],92.3% (inactive)
16,Oc1ccc(O)c2c1C1(Cl)C(Cl)=C(Cl)C2(Cl)C1(Cl)Cl,46.1% (inactive)
17,CN(C)P1(N(C)C)=NP(N(C)C)(N(C)C)=NP(N(C)C)(N(C)C)=N1,99.3% (inactive)

row,Compound,growth
1,CCCCNCCc1ccccn1,100% (inactive)
2,CNC(=O)Oc1cccc(OC)c1,106% (inactive)
3,C=C=[CH][Sn]([c]1ccccc1)([c]1ccccc1)[c]1ccccc1,-58.7% (active)
4,NC(=O)SCC(=O)Nc1ccc([As](=O)(O)O)cc1,85.9% (inactive)
5,C[C@]12CC[C@H]3[C@@H](C[C@@H]4N=C(c5ccc(O)cc5)S[C@@]45C[C@H](O)CC[C@]35C)[C@@H]1CC[C@@H]2O,52.1% (inactive)
6,CC1(C)N=C(N)N=C(N)N1c1ccc(CCCCc2ccc(S(=O)(=O)F)cc2)cc1,14% (inactive)
7,Nc1c(Br)cc2c3c(cccc13)-c1ccccc1-2,77.2% (inactive)
8,COc1cc2c(cc1OC)CN(C)C(C)C2 (centres undefined),93.6% (inactive)
9,c1ccc2nc(OCCN3CC3)ccc2c1,74.1% (inactive)
10,CC1(C)N=C(N)N=C(N)N1c1ccc(CNC(=O)Nc2ccc(S(=O)(=O)F)c(Cl)c2)c(Cl)c1,10% (inactive)
11,c1ccc(-c2ccc3ccccc3[o+]2)cc1,90.8% (inactive)
12,CC1COC(=O)C1 (centres undefined),101% (inactive)
13,COc1ccc(/C=C\c2cc(OC)c(OC)c(OC)c2)cc1N/C=C\C(=O)c1c[nH]c2ccccc12,28.4% (inactive)
14,CCCC(C)(C)c1ccc2c(c1)OC(C)(C)[C@@H]1CC=C(C)C[C@@H]21,88.2% (inactive)
15,OC1(c2ccc(Cl)cc2Cl)c2ccccc2C2=NCCN21 (centres undefined),103% (inactive)
16,CC1(CF)NC(=O)NC1=O (centres undefined),113% (inactive)
17,O=C(Nc1ccc(S(=O)(=O)F)cc1)Oc1ccccc1,97.2% (inactive)
